The values that follow come from PubChem BioAssay (NCI).

Test in all cases: NCI-60 one-dose screen, 48 h (100 = growth as untreated, 0 = no growth, -100 = all killed)
One assay has as its system SK-MEL-2 melanoma. To be noted: 10 µM unless noted.
In another assay the test system is EKVX NSCLC. To be noted: 10 µM unless noted.
Another assay relates to SN12C renal. The note with it: 10 µM unless noted.
For a further assay, the system named is UO-31 renal. The note with it: 10 µM unless noted.
A further assay deals with TK-10 renal. To be noted: 10 µM unless noted.
In another assay the test system is ACHN renal. To be noted: 10 µM unless noted.
Another assay concerns CAKI-1 renal. The note with it: 10 µM unless noted.
The next assay deals with A498 renal. The note with it: 10 µM unless noted.
For a further assay, the system named is CCRF-CEM leukemia. The note with it: 10 µM unless noted.
The test system of another assay is MOLT-4 leukemia. The note with it: 10 µM unless noted.
The next assay has as its system SR leukemia. To be noted: 10 µM unless noted.
The next assay relates to RPMI-8226 leukemia. To be noted: 10 µM unless noted.
For a further assay, the system named is OVCAR-8 ovarian. To be noted: 10 µM unless noted.
Another assay relates to OVCAR-5 ovarian. The note with it: 10 µM unless noted.
The next assay relates to OVCAR-4 ovarian. To be noted: 10 µM.
The next assay concerns SK-OV-3 ovarian. The note with it: 10 µM unless noted.
The next assay deals with IGROV1 ovarian. To be noted: 10 µM unless noted.
Another assay deals with OVCAR-3 ovarian. To be noted: 10 µM unless noted.
The subject of the next assay is HS 578T breast. To be noted: 10 µM unless noted.
A further assay has as its system NCI/ADR-RES ovarian. To be noted: 10 µM unless noted.

About 83,000 compounds went through this panel and 20% of them were active in at least one assay; those are over-represented in the sample as a whole.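 Step 1: grow cells in 96-well plates. Step 2: add test compound at a single concentration. Step 3: incubate 48 h. Step 4: record percent growth.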 Unmarked numbers belong to inactive results. Calls of active or inactive are those of the source. How the source made its calls: active means growth percent below 10; inactive means the rest.

Consider `CCc1ccc(-c2ccc(COc3ccc(CC4SC(=O)NC4=O)cc3)cc2)cc1` (stereo not drawn), for which the growth with SK-MEL-2 melanoma was 71.6%; with EKVX NSCLC it was 63%; in the assay on SN12C renal, 74.5%; with UO-31 renal, 61.1%; with TK-10 renal, 92.8%; in the assay on ACHN renal, 69.5%. For the same molecule, the growth in the assay with CAKI-1 renal was 51%; with A498 renal, 100%; with CCRF-CEM leukemia, 61.3%; in the assay with MOLT-4 leukemia it was 58.5%; with SR leukemia, 45.9%; with RPMI-8226 leukemia, 57.5%. Moreover, the growth with OVCAR-8 ovarian is 77.2%; in the assay on OVCAR-5 ovarian, 91.2%; with OVCAR-4 ovarian it was 58.6%; in the assay with SK-OV-3 ovarian, 84.9%; in the assay with IGROV1 ovarian, 63.8%; in the assay on OVCAR-3 ovarian it was 73.6%. The growth was 80.9% with HS 578T breast and 65.1% in the assay on NCI/ADR-RES ovarian.

In the case of `CCOC(=O)Nc1ccc2c(c1)/C(=N\NC(=S)NC)c1ccccc1-2`, the growth was 101% in the assay on SK-MEL-2 melanoma; 79.7% with EKVX NSCLC; 73.8% in the assay on SN12C renal; 104% in the assay on UO-31 renal; 76.7% in the assay with TK-10 renal; 83.7% in the assay on ACHN renal. The growth in the assay with CAKI-1 renal was 81.4%; in the assay on A498 renal, 33.6%; with CCRF-CEM leukemia, 61.8%; with MOLT-4 leukemia, 87.4%; in the assay on SR leukemia it was 63.9%; with RPMI-8226 leukemia, 58.7%. The growth in the assay with OVCAR-8 ovarian was 83%; in the assay on OVCAR-5 ovarian, 97.8%; with OVCAR-4 ovarian, 92.3%; in the assay with SK-OV-3 ovarian, 112%; in the assay on IGROV1 ovarian, 100%; in the assay on OVCAR-3 ovarian, 95.6%. The results for the growth with HS 578T breast and with NCI/ADR-RES ovarian were 90.4% and 76.7%, respectively.

In the case of `C#CCOc1ccc(C2=NN(CC3CC3)C3N=C(Cl)c4ncn(CC5CC5)c4N23)cc1OCC#C` (stereo not drawn), the growth was 82.7% in the assay on SK-MEL-2 melanoma; 80.1% in the assay with EKVX NSCLC; 82.2% in the assay with SN12C renal; 46.9% in the assay on UO-31 renal; 76% in the assay on TK-10 renal; 62% in the assay on ACHN renal. Besides, the growth in the assay with CAKI-1 renal was 43.7%; in the assay with A498 renal it was 50.9%; in the assay with CCRF-CEM leukemia it was 64.3%; with MOLT-4 leukemia, 61%; in the assay on SR leukemia, 65.7%; in the assay on RPMI-8226 leukemia it was 73.7%. Besides, the growth in the assay on OVCAR-8 ovarian was 71.6%; with OVCAR-5 ovarian it was 96.6%; in the assay on OVCAR-4 ovarian, 71.3%; in the assay on SK-OV-3 ovarian, 73.8%; with IGROV1 ovarian it was 67.8%; in the assay with OVCAR-3 ovarian, 90.4%. Moreover, the growth in the assay on HS 578T breast is 79.4%; with NCI/ADR-RES ovarian, 85.3%.

As to `O=C(CCCSc1nc(-c2ccccc2)cc(-c2ccccc2)n1)NO`, the growth in the assay on SK-MEL-2 melanoma is 3.29% (active); in the assay on EKVX NSCLC, 10.3%; in the assay on SN12C renal, 12.3%; in the assay with UO-31 renal, -13.9% (active); in the assay with TK-10 renal, 9.4% (active); in the assay on ACHN renal it was 0.594% (active). Also, the growth was 1.69% (active) in the assay on CAKI-1 renal; -15.6% (active) in the assay on A498 renal; 3.58% (active) in the assay with CCRF-CEM leukemia; 4.55% (active) in the assay with MOLT-4 leukemia; 1.05% (active) in the assay with SR leukemia; 14.9% in the assay on RPMI-8226 leukemia. For the same molecule, the growth in the assay with OVCAR-8 ovarian is 5.38% (active); in the assay on OVCAR-5 ovarian it was 9.78% (active); with OVCAR-4 ovarian it was 11.9%; with SK-OV-3 ovarian, -18.6% (active); in the assay with IGROV1 ovarian it was 12.6%; with OVCAR-3 ovarian, -5.33% (active). Further, the figures for the growth in the assay with HS 578T breast and with NCI/ADR-RES ovarian were 45.2% and -12.1% (active), respectively.

In the case of `Nc1nc(Nc2ccccc2)c2ncn(Cc3cc4c(cc3Br)OCO4)c2n1`, the growth in the assay on SK-MEL-2 melanoma is 36.9%; in the assay with EKVX NSCLC, 44.7%; in the assay on SN12C renal, 7.96% (active); in the assay with UO-31 renal, 40.3%; in the assay on TK-10 renal, 35.1%; in the assay with ACHN renal, 16.9%. The growth with CAKI-1 renal was 18.2%; in the assay with A498 renal, -3.53% (active); in the assay with CCRF-CEM leukemia, 11.2%; in the assay with MOLT-4 leukemia, 10.4%; in the assay on SR leukemia, 10.5%; with RPMI-8226 leukemia, 9.96% (active). Besides, the growth in the assay on OVCAR-8 ovarian is 6.21% (active); with OVCAR-5 ovarian it was 32.1%; with OVCAR-4 ovarian, 40.6%; with SK-OV-3 ovarian, 11.5%; in the assay with IGROV1 ovarian, 37.5%; in the assay on OVCAR-3 ovarian, 2.58% (active). In addition, the growth in the assay on HS 578T breast was 34.1%.

Take `C=CCCC1(C)NC(=O)NC1=O` (stereo not drawn): the growth in the assay with SK-MEL-2 melanoma was 102%; with EKVX NSCLC it was 105%; with SN12C renal it was 97.9%; in the assay with UO-31 renal, 97.8%; with TK-10 renal, 89.9%; in the assay with ACHN renal it was 112%. Moreover, the growth in the assay with CAKI-1 renal was 93.3%; in the assay on A498 renal it was 88.5%; in the assay with CCRF-CEM leukemia it was 85.6%; in the assay with MOLT-4 leukemia, 83.7%; in the assay with SR leukemia, 94.4%; in the assay with RPMI-8226 leukemia, 104%. Further, the growth is 102% in the assay with OVCAR-8 ovarian; 102% with OVCAR-5 ovarian; 99.4% with OVCAR-4 ovarian; 94.6% in the assay on SK-OV-3 ovarian; 115% in the assay on IGROV1 ovarian; 106% in the assay on OVCAR-3 ovarian. Besides, the growth with HS 578T breast was 105%.

Consider `Cn1cc(-c2noc(-c3cn(C)c4ncc(Br)cc34)n2)c2cc(Cl)ccc21`, for which the growth in the assay on SK-MEL-2 melanoma was 82.4%; in the assay with EKVX NSCLC it was 62.7%; in the assay with SN12C renal it was 50.5%; in the assay with UO-31 renal, 71.8%; in the assay with TK-10 renal, 64.7%; in the assay with ACHN renal, 31.8%. Further, the growth in the assay with CAKI-1 renal is 50.8%; with A498 renal it was 84.8%; with CCRF-CEM leukemia, 68.6%; in the assay with MOLT-4 leukemia, 67.7%; in the assay on SR leukemia it was 44.3%; in the assay with RPMI-8226 leukemia it was 87.6%. The growth in the assay with OVCAR-8 ovarian was 99.7%; in the assay with OVCAR-5 ovarian, 70.5%; in the assay with OVCAR-4 ovarian it was -25.7% (active); with SK-OV-3 ovarian, 62.8%; in the assay with IGROV1 ovarian, 54.2%; in the assay with OVCAR-3 ovarian, 44.2%. For the same molecule, the results for the growth in the assay with HS 578T breast and in the assay on NCI/ADR-RES ovarian were 65.8% and 58.5%, respectively.

As to `O=C(O)c1cccc(CN2CCN(c3cc4c(cc3F)c(=O)c(C(=O)O)cn4C3CC3)CC2)c1O`, the growth with SK-MEL-2 melanoma was 101%; in the assay with EKVX NSCLC, 100%; with SN12C renal it was 102%; in the assay on UO-31 renal, 81.6%; in the assay on TK-10 renal it was 96.6%; in the assay with ACHN renal it was 103%. Further, the growth with CAKI-1 renal was 88.7%; in the assay with A498 renal, 106%; in the assay on CCRF-CEM leukemia, 101%; in the assay on MOLT-4 leukemia it was 105%; with SR leukemia, 87.5%; with RPMI-8226 leukemia, 103%. Further, the growth in the assay on OVCAR-8 ovarian is 96.7%; in the assay on OVCAR-5 ovarian, 102%; with OVCAR-4 ovarian, 114%; in the assay on SK-OV-3 ovarian, 101%; in the assay on IGROV1 ovarian, 101%; in the assay with OVCAR-3 ovarian it was 106%. Further, the growth with HS 578T breast was 103%; with NCI/ADR-RES ovarian, 101%.
